Screening data deposited in PubChem by The Scripps Research Institute Molecular Screening Center.
Compounds with a hit are over-represented: about 4.1% of the library has one in this group of screens.
DAX1 inh-1 = DAX1 (NR0B1) inhibitors, primary screen, cell-based, HEK293, Gal4-DAX1, luciferase luminescence; HEK293 Gal4-DAX1 luciferase reporter; inhibition, % at 6.75 µM; 340,000 compounds, 0.99% hits; AID 504766, 2011;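 active = inhibition above the mean over all tested compounds plus 3 SD, cut at about 4.2% in these data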;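 note: 0% = DAX1-transfected cells with DMSO and 100% = empty-vector control cells with DMSO; inhibition shows as a rise in luminescence from relieved DAX1 repression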
Target sequence (P51843 207-470 limits assumed): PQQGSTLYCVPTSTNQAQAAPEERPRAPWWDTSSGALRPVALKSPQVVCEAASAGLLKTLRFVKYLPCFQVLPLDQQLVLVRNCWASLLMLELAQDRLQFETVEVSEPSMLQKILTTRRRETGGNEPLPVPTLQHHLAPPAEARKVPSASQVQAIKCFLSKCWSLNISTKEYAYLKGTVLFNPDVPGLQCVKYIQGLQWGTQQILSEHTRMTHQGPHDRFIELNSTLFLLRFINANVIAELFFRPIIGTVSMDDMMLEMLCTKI
ssDAF12 agonist = S. stercoralis DAF-12 nuclear receptor activators, primary screen, cell-based, luminescence, HEK293, GRIP1 co-expression, lit1-tk-luc; AID 652126, 2013; HEK293 ssDAF-12/GRIP1 lit1-tk-luc reporter; % of 3 µM dafachronic acid response; 370,000 compounds, 1% hits; activation, % at 6.8 µM;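 active = activation above the mean over all tested compounds plus 3 SD, cut at about 0.9% in these data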;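 note: 0% = DMSO-only wells and 100% = 3 µM delta7-dafachronic acid wells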
hcDAF12 agonist = H. contortus DAF-12 nuclear receptor activators, primary screen, cell-based, luminescence, HEK293, lit1-tk-luc reporter. HEK293 hcDAF-12 lit1-tk-luc reporter; 0% DMSO, 100% Δ7-dafachronic acid. 370,000 compounds, 1.4% hits. activation, % at 6.8 µM. AID 652067, 2013;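 active = activation above the mean of all tested compounds plus 3 SD, cut at about 5.5% in these data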;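 note: 100% = response to 3 µM Δ7-dafachronic acid high control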
DAX1 inh-2 = DAX1 (NR0B1) inhibitors on StAR promoter, primary screen, cell-based, luminescence, SF-1 (NR5A1), full-length DAX-1. AID 652010, 2013. 370,000 compounds, 1.1% hits. HEK293T StAR-luciferase reporter, SF-1/DAX-1 repression relief. inhibition, % at 6.8 µM;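 active = inhibition above the mean over all tested compounds plus 3 SD, cut at about 3.6% in these data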;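 note: 0% = DAX-1 cells with DMSO and 100% = cells lacking DAX-1 with DMSO; higher inhibition means more luminescence from relief of DAX-1 repression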
hgDAF12 agonist = H. glycines DAF-12 receptor agonists, primary screen, cell-based, luminescence, HEK293, GAL4 fusion, UAS-luciferase | Nuclear hormone receptor DAF-12 (Heterodera glycines), GAL4 fusion | HEK293 GAL4-hgDAF12 UAS-luciferase reporter, agonist luminescence; normalized to butyrate control | activation, % at 6.8 µM | 370,000 compounds, 1.8% hits;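 active = activation above a cutoff set at the mean of all screened compounds plus 3 SD, cut at about 10% in these data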;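 note: 0% = DMSO wells and 100% = sodium butyrate wells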
* = called active by the depositor.

`CCCCOc1ccc(C(=O)Nc2ccc(SC(F)F)cc2)cc1OC` gave DAX1 inh-1 0, ssDAF12 agonist -2, hcDAF12 agonist -1, DAX1 inh-2 0 and hgDAF12 agonist -1.
For N#Cc1ccc(COc2cccc3cccnc23)cc1 the results were DAX1 inh-1 0, ssDAF12 agonist 0, hcDAF12 agonist -1, DAX1 inh-2 0 and hgDAF12 agonist 4.
`CN1C(=O)C[C@@](C#N)(C(=O)N2CCCC2)[C@H]1c1ccccc1` gave ssDAF12 agonist -1, hcDAF12 agonist -1, DAX1 inh-2 0 and hgDAF12 agonist 2.
`COc1ccc(Cl)cc1C(=O)Nc1ccncc1` gave DAX1 inh-1 -2, ssDAF12 agonist -1, hcDAF12 agonist -2, DAX1 inh-2 0 and hgDAF12 agonist 3.
Screening Cc1ccc(S(=O)(=O)NC(=O)c2cc(C)n(CC(c3ccccc3)N(C)C)c2C)cc1 (configuration not stated) returned DAX1 inh-1 5.5*, ssDAF12 agonist -1, hcDAF12 agonist 0, DAX1 inh-2 -1 and hgDAF12 agonist 0.
For O=C(NNC(=S)Nc1ccc(Br)cc1)c1cccnc1 the results were DAX1 inh-1 0, ssDAF12 agonist -1, hcDAF12 agonist 0, DAX1 inh-2 1 and hgDAF12 agonist -1.
Cc1ccc(C2C3=C(CC(C)(C)CC3=O)NC3=C2C(=O)c2ccccc23)cc1 (configuration not stated) was read as DAX1 inh-1 -2, ssDAF12 agonist -2, hcDAF12 agonist 0, DAX1 inh-2 -1 and hgDAF12 agonist -2.
`COc1ccc(NC(=S)NCc2ccc(F)cc2)c(OC)c1` gave DAX1 inh-1 1, ssDAF12 agonist -1, hcDAF12 agonist -1, DAX1 inh-2 0 and hgDAF12 agonist 0.
Cc1ccc(-n2c(Cn3ncc4ccccc4c3=O)n[nH]c2=S)cc1 was read as DAX1 inh-1 1, ssDAF12 agonist 1.3*, hcDAF12 agonist 1, DAX1 inh-2 0 and hgDAF12 agonist -1.
CCn1c(C(=O)OC)cc2c1ccn2-c1ccc(F)cc1 was read as DAX1 inh-1 2, ssDAF12 agonist 0, hcDAF12 agonist 2, DAX1 inh-2 1 and hgDAF12 agonist 13*.
`COc1cccc(CNC(=O)CSc2nc(=O)n(Cc3ccncc3)c3c2CCC3)c1` gave DAX1 inh-1 0, ssDAF12 agonist -1, hcDAF12 agonist -1, DAX1 inh-2 2 and hgDAF12 agonist 0.
For O=C(CCl)Nc1ccc(N=Nc2ccccc2)cc1 the results were DAX1 inh-1 2, ssDAF12 agonist 0, hcDAF12 agonist 3, DAX1 inh-2 -1 and hgDAF12 agonist 5.
Screening COc1ccccc1Cc1c(-c2ccc(C)cc2)nc2ccc(Cl)cn12 returned ssDAF12 agonist 0, hcDAF12 agonist 1, DAX1 inh-2 3.9* and hgDAF12 agonist 8.
For CCSc1cc(N2CCCC2)nc(-c2ccccc2Cl)n1 the results were DAX1 inh-1 0, ssDAF12 agonist -2, hcDAF12 agonist -2, DAX1 inh-2 0 and hgDAF12 agonist 0.
`C=CCN=C1S/C(=C\c2ccc(N(C)C)cc2)C(=O)N1CC=C` gave DAX1 inh-1 4.7*, ssDAF12 agonist -1, hcDAF12 agonist -1, DAX1 inh-2 1 and hgDAF12 agonist 3.
Screening Cc1cc(NC(=O)CSc2nc(N)c(NC(=O)c3ccccc3F)c(=O)[nH]2)no1 returned DAX1 inh-1 0, ssDAF12 agonist 0.9*, hcDAF12 agonist 1, DAX1 inh-2 -2 and hgDAF12 agonist -1.
O=C1Nc2ccccc2OC1CC(=O)N1CCOCC1 (configuration not stated) was read as DAX1 inh-1 6.0*, ssDAF12 agonist -1, hcDAF12 agonist 2, DAX1 inh-2 1 and hgDAF12 agonist 3.
`CCCS(=O)(=O)N1CCN(C2CCC(C)CC2)CC1` (configuration not stated) gave DAX1 inh-1 5.7*, ssDAF12 agonist -2, hcDAF12 agonist -1, DAX1 inh-2 -1 and hgDAF12 agonist -2.
For CCc1sc(C(=O)Nc2ncccc2C)cc1C the results were DAX1 inh-1 0, ssDAF12 agonist 0, hcDAF12 agonist 1, DAX1 inh-2 1 and hgDAF12 agonist 1.
For CCSc1nnc(SCC(=O)NC2CCCCC2)s1 the results were DAX1 inh-1 0, ssDAF12 agonist -1, hcDAF12 agonist 0, DAX1 inh-2 0 and hgDAF12 agonist 0.
O=C(Nc1ccccc1C(=O)O)c1ccc(NC(=O)C2CC2)cc1 was read as DAX1 inh-1 -2, ssDAF12 agonist -1, hcDAF12 agonist 1, DAX1 inh-2 -1 and hgDAF12 agonist -1.
Screening COc1ccc2nc(NC(=O)c3ccccc3C(=O)O)sc2c1 returned DAX1 inh-1 0, ssDAF12 agonist 0, hcDAF12 agonist 5.7*, DAX1 inh-2 1 and hgDAF12 agonist 3.
Screening CCc1ccc2[nH]c(C(=O)Nc3ccc(C)c(F)c3)cc2c1 returned DAX1 inh-1 0, ssDAF12 agonist 0, hcDAF12 agonist 5.8*, DAX1 inh-2 0 and hgDAF12 agonist 7.
For O=C(CCc1ccccc1)N[C@H]1[C@H](OC(=O)c2cccnc2)CCC[C@@]12C(=O)N(Cc1ccccc1)c1ccccc12 the results were ssDAF12 agonist -2, hcDAF12 agonist -2, DAX1 inh-2 -1 and hgDAF12 agonist 0.
Cc1ccc(/C=N/NC(=O)C2(C)CC2(Br)Br)cc1 (configuration not stated) was read as DAX1 inh-1 -1, ssDAF12 agonist 2.0*, hcDAF12 agonist 0, DAX1 inh-2 0 and hgDAF12 agonist -1.
COc1cccc(C(=O)Nc2ccc(N(C)C)cc2)c1OC was read as DAX1 inh-1 1, ssDAF12 agonist 0, hcDAF12 agonist 2, DAX1 inh-2 3 and hgDAF12 agonist 12*.
For O=C(CSc1nnc(-c2ccccn2)o1)Nc1ccccc1Cl the results were DAX1 inh-1 0, ssDAF12 agonist 0, hcDAF12 agonist 2, DAX1 inh-2 2 and hgDAF12 agonist 11*.
O=C(NCCC1CCCCN1S(=O)(=O)c1ccccc1)C(=O)NCc1ccco1 (configuration not stated) was read as DAX1 inh-1 0, ssDAF12 agonist -1, hcDAF12 agonist -1, DAX1 inh-2 -1 and hgDAF12 agonist -1.
`c1ccc2c(-c3nc4ccccc4[nH]3)cccc2c1` gave DAX1 inh-1 -3, ssDAF12 agonist -1, hcDAF12 agonist -1, DAX1 inh-2 -4 and hgDAF12 agonist 5.
